Source: PubChem BioAssay AID1159580 (chemical genetic matrix, 2015)
The whole screen tested about 5,500 compounds, of which about 2,000 (36%) were called active. Another 18% or so got no clear call; they are omitted. Cut-off read from the data, not from the text of the source: active = normalized growth mostly below about 0.91 (no sharp cut-off); inconclusive = no clear call, values can overlap the other calls; inactive = mostly above about 0.92. Some of the results follow.

Experiment: chemical genetic growth profiling, strain panel (AID 1159580);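 note: tested at 20 µM; growth read once vehicle control cultures reached saturation at 30 °C; 1 = growth at the plate median or of vehicle wells; lower values mean less growth of the strain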
Conditions: S. cerevisiae deletion strains, growth OD

Measured: normalized growth

C[Se]C[C@H](N)C(=O)O
inactive: locus YAL013W, strain DEP1, stronger effect = lower value 0.981 | locus YAL040C, strain CLN3, stronger effect = lower value 1.05 | locus YCL061C, strain MRC1 (second series), stronger effect = lower value 0.983 | locus YDR150W, strain NUM1, stronger effect = lower value 1 | locus YDR363W, strain ESC2, stronger effect = lower value 0.949 | locus YER002W, strain NOP16, stronger effect = lower value 0.984 | locus YNL175C, strain NOP13, stronger effect = lower value 0.953 | locus YNL197C, strain WHI3, stronger effect = lower value 0.981 | locus YNL224C, strain SQS1, stronger effect = lower value 0.97 | locus YNL322C, strain KRE1, stronger effect = lower value 0.981 | locus YOR083W, strain WHI5 (second series), stronger effect = lower value 0.984 | locus YPL241C, strain CIN2, stronger effect = lower value 0.983
